# “And” between values parts separate entries of the source, which are not always exact repeats. Equal values may be shown once. This is part of a sample that, as a whole, favours compounds with a hit. Of some 83,000 tested, about 20% had one in any assay.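 Compound tested at a single concentration for 48 hours in 96-well plates; a percent growth value below 10 was scored as active.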 The source made the active and inactive calls.
# Tested on: MDA-MB-468 breast
# Test: NCI-60 one-dose screen, 48 h (100 = growth as untreated, 0 = no growth, -100 = all killed)
# Details: 10 µM unless noted
row,SMILES,growth
1,C[C@@H]1COC(Nc2ccc3ncnc(Nc4ccc(OCc5nccs5)c(Cl)c4)c3c2)=N1,-16.4% (active)
2,Cc1ccc(Cl)cc1NC(=O)CCl,73.5% (inactive)
3,COc1ccc(-c2nn3c(-c4ccccc4F)nnc3s2)cc1,6.82% (active)
4,CCOC(=O)/C=C1/SC(=Nc2ccc(C#N)cc2)N(Cc2ccco2)C1=O,27.5% (inactive)
5,CCOc1ccc(Cc2nccc3cc(OCC)c(OCC)cc23)cc1OCC,61.4% (inactive)
6,Cn1ccnc1C(=O)/C=C/c1ccc(NC(=O)Nc2ccc(F)cc2)cc1,6.47% (active)
7,CCc1cccc(C)c1NC(=O)c1sc2nc3c(cc2c1N)C(=O)CCC3,32.5% (inactive)
8,COc1ccc(/C=C/c2nc(Nc3ccc(S(=O)(=O)Nc4cc(C)on4)cc3)c3ccccc3n2)cc1,29.9% (inactive)
9,CCOc1ccc(-c2nc3ccc(-c4nc5ccc(N6CCN(C)CC6)cc5[nH]4)cc3[nH]2)cc1,-85.2% (active)
10,COc1ccc(-c2cc(C(=O)N3N=C(c4ccc(N)cc4)CC3c3ccc(Cl)cc3)c3cc(OC)ccc3n2)cc1 (stereo not given),95.8% (inactive)
11,CCCCCCCCNC(=O)C(C)C,85.4% (inactive)
12,COc1ccc(C2CC(c3cnccn3)=NN2)cc1OC (stereo not given),105% (inactive)
13,O=C(Cc1ccc(F)c(Cl)c1)Nc1cc(C2(C(F)(F)F)CC2)nn1Cc1ccccc1,23.9% (inactive)
14,O=C(O)c1ccc(NCc2cn(-c3ccc(C(F)(F)F)cc3)nc2-c2ccc(C(=O)O)cc2)cc1,123% (inactive)
15,CCOCc1cc(C(C)(C)C)ccc1O,94.3% (inactive)
16,COc1cc(CCCO)c(OC)c(OC)c1OC,104% (inactive)
17,OC(c1cccc(OCc2ccccc2)c1)c1nnc(-c2ccccc2)o1 (stereo not given),64.8% (inactive)
18,CCN1CCN(c2nc(C)cc(N(CCCNc3ccnc4cc(Cl)ccc34)Cc3ccco3)n2)CC1,84.2% (inactive)
19,C=CCn1c(C)nc2ccc(Nc3nc(Nc4ccc(F)cc4)nc4ccccc34)cc21,49.3% (inactive)
20,O=C(NNc1nc2cc(F)ccc2n2c(CN3CC4(COC4)C3)ccc12)c1cnccn1,-16.1% (active)

row,SMILES,growth
1,CCCCCCCCCCCCCCCC(N)c1ccccc1 (stereo not given),-82.2% (active)
2,CC(=O)N=c1ccc2nc3c(cc(N)c4ccccc43)oc-2c1,-44.5% (active)
3,Cc1occc1-c1nc2s/c(=C\c3cn(-c4ccccc4)nc3-c3ccccc3)c(=O)n2n1,89.8% (inactive)
4,CN(C)CCn1c2ccc(N)cc2c2nc3ccccc3nc21,23.7% (inactive)
5,CCC(=C(c1ccc(OCCN2CCCCC2)cc1)c1ccc(OCCN2CCCCC2)cc1)c1ccc(Cl)cc1,-77% (active)
6,Nc1c(C(=O)NC2CCCCC2)sc2nc3c(cc12)C(=O)CCC3,86.1% (inactive)
7,O=[N+]([O-])c1ccccc1N=Nc1ccc(O)cc1O,118% (inactive)
8,CCCC(F)C(=O)O (stereo not given),108% (inactive)
9,CCOC(=O)c1sc(-c2ccc(OS(=O)(=O)C[C@]34CCC(CC3=O)C4(C)C)c(C=O)c2)nc1C,3.2% (active)
10,CC1=NC2=Nn3c(c4cnn(-c5ccccc5)c4n/c3=N\N)NN2C(c2ccccc2)=C1,73.9% (inactive)
11,CC1=NC(=S)NC(c2ccccc2)/C1=C1/CC(c2ccccc2O)NN1 (stereo not given),107% (inactive)
12,CCN1C(=O)N(c2ccccc2)C2Nn3c(s/c(=C4\C(=O)N(C(C)C)c5ccccc54)c3=O)=NC21 (stereo not given),108% (inactive)
13,CCOc1ccc(-c2cnnn2-c2nonc2-n2cccc2)cc1,10.6% (inactive)
14,CN(C)CCCN1c2ccccc2CCc2ccc(Cl)cc21,-21.6% (active)
15,Cc1cc(N2CCCCCC2)nc(N2CCN(CC(=O)Nc3ccc4c(ccn4Cc4ccccc4)c3)CC2)n1,17.4% (inactive)
16,N=c1c2c(-c3ccccc3)c(-c3ccccc3)oc2ncn1NC(=O)c1cccnc1,105% (inactive)
17,Cn1cc(-c2nonc2-c2cn(C)c3ccc(F)cc23)c2ccccc21,0.775% (active)
18,CCN(CC)CCC(CNc1ccnc2cc(Cl)ccc12)c1ccc(OC)cc1 (stereo not given),9.36% (active) and -3.58% (active)
19,CNC(=O)c1cc(Oc2cccc3nc(NC(=O)Nc4cc(C(F)(F)F)ccc4Cl)ccc23)ccn1,111% (inactive)
20,COc1ccc(-n2sc(=O)n(Cc3ccc(COC(=O)C(C)c4ccc(CC(C)C)cc4)cc3)c2=O)cc1 (stereo not given),-46.1% (active)

# Source: PubChem BioAssay (NCI)
